This note sets out measurements from paper PMC3218832.

Some targets named below: RELARELA (p65 homodimer) (Homo sapiens, UniProt Q04206 1-307); p50p50 homodimer (Homo sapiens, UniProt P19838 7-356); RELB subunit;p50 subunit (Homo sapiens;Homo sapiens, UniProt Q01201;P19838 120-401;7-356).
Assay in all cases: protein binding microarray; high values mean tight binding
Common to all, as to conditions: dsDNA, one strand shown

The target of the next experiment is T1, p52p52 homodimer (Homo sapiens, UniProt Q00653 4-332).
T1 sequence: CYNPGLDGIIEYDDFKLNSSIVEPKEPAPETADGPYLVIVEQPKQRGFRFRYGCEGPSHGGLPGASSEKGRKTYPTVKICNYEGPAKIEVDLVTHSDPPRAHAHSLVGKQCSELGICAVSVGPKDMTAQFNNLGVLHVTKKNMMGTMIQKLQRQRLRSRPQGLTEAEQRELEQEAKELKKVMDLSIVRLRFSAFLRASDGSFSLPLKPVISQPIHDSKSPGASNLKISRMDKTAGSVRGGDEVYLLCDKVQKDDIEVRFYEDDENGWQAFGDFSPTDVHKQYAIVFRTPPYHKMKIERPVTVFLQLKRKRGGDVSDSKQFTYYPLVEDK

In experiment [1] the target is RELA (p65) subunit of heterodimer;p50 subunit (Homo sapiens;Homo sapiens, UniProt Q04206;P19838 1-307;7-356).
Experiment [2] addresses RELA (p65) subunit of heterodimer;p52 subunit (Homo sapiens;Homo sapiens, UniProt Q04206;Q00653 1-307;4-332).
Another experiment deals with T2, RELB subunit;p52 subunit (Homo sapiens;Homo sapiens, UniProt Q01201;Q00653 120-401;4-332).
T2 sequence 1: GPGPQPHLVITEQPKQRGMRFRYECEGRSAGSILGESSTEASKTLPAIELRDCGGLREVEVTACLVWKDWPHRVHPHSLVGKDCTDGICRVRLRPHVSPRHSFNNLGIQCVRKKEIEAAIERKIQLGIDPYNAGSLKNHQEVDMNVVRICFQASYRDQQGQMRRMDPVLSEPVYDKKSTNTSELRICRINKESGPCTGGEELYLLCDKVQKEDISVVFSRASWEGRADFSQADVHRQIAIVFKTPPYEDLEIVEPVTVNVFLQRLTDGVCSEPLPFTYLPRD
T2 sequence 2: T1 sequence

The target in experiment [3] is C-Rel subunit;p50 subunit (Homo sapiens;Homo sapiens, UniProt Q04864;P19838 1-285;7-356).
Experiment [4] addresses T3, C-Rel subunit;p52 subunit (Homo sapiens;Homo sapiens, UniProt Q04864;Q00653 1-285;4-332).
T3 sequence 1: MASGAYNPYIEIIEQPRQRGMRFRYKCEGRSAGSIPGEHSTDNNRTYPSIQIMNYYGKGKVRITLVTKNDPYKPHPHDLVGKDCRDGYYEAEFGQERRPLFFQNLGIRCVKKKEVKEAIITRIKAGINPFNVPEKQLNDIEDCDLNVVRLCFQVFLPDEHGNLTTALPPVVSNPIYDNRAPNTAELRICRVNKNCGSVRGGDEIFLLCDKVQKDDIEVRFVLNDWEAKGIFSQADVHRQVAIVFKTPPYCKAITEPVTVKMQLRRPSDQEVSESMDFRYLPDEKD
T3 sequence 2: T1 sequence

Sequence of RELA (p65) subunit of heterodimer;p50 subunit (Q04206 1-307, chain 1 of 2): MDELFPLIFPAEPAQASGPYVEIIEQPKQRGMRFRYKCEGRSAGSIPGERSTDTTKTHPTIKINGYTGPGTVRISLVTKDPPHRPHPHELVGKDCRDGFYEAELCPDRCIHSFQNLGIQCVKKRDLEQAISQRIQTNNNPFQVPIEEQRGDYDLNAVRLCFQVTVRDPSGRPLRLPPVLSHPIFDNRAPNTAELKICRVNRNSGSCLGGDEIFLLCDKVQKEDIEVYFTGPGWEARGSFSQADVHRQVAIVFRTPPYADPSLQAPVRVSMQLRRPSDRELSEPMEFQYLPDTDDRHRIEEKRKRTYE
Sequence of RELA (p65) subunit of heterodimer;p50 subunit (P19838 7-356, chain 2 of 2): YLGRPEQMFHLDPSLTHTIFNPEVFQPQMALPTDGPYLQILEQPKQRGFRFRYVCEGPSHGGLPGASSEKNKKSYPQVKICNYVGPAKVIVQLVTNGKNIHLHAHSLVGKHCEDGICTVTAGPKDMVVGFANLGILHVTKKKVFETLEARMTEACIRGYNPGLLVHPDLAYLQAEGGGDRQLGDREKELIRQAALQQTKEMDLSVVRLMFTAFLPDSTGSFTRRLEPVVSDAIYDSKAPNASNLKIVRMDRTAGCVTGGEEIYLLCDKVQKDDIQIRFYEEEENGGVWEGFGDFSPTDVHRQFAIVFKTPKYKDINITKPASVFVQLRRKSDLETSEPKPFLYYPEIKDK
Sequence of RELARELA (p65 homodimer) (Q04206 1-307): as the sequence (Q04206 1-307, chain 1 of 2) above
Sequence of p50p50 homodimer (P19838 7-356): as the sequence (P19838 7-356, chain 2 of 2) above

AGGTATACCCT: the binding signal was -0.0429 z-score with RELARELA (p65 homodimer); -0.139 z-score with p50p50 homodimer; -0.102 z-score with p52p52 homodimer; -0.262 z-score in experiment [1]; -0.241 z-score in [2]; -0.242 z-score with RELB subunit;p50 subunit. In addition, the binding signal is -0.17 z-score with RELB subunit;p52 subunit, -0.467 z-score in experiment [3] and -0.258 z-score in experiment [4].

Regarding AAGAACCCCCT, the binding signal with RELARELA (p65 homodimer) was -0.175 z-score; with p50p50 homodimer it was 1.5 z-score; with p52p52 homodimer it was 1.86 z-score; in experiment [1], 2.09 z-score; in experiment [2], 1.57 z-score; in the experiment with RELB subunit;p50 subunit, 2.18 z-score. Also, the binding signal in the experiment with RELB subunit;p52 subunit is 2.07 z-score; in experiment [3], 1.44 z-score; in experiment [4], 1.48 z-score.

For the sequence CAGGATCCCCT, the binding signal was -0.318 z-score with RELARELA (p65 homodimer); 1.34 z-score with p50p50 homodimer; 1.3 z-score with p52p52 homodimer; 1.91 z-score in [1]; 1.43 z-score in experiment [2]; 1.79 z-score with RELB subunit;p50 subunit. The results for the binding signal (in the experiment with RELB subunit;p52 subunit; in experiment [3]; in [4]) were 1.65 z-score, 1.34 z-score and 0.975 z-score, respectively.

For the sequence GAAATGACCCT, the binding signal with RELARELA (p65 homodimer) is -0.43 z-score; in the experiment with p50p50 homodimer it was -0.328 z-score; with p52p52 homodimer it was -0.304 z-score; in experiment [1], -0.247 z-score; in [2] it was -0.11 z-score; with RELB subunit;p50 subunit, -0.287 z-score. In addition, the binding signal was -0.38 z-score in the experiment with RELB subunit;p52 subunit, -0.632 z-score in experiment [3] and -0.223 z-score in experiment [4].

CAAATAATCCT: the binding signal in the experiment with RELARELA (p65 homodimer) was -0.308 z-score; with p50p50 homodimer, -0.88 z-score; in the experiment with p52p52 homodimer, -0.501 z-score; in experiment [1], -0.911 z-score; in experiment [2], -0.746 z-score; with RELB subunit;p50 subunit it was -0.974 z-score. The results for the binding signal (with RELB subunit;p52 subunit; in [3]; in [4]) were -0.846 z-score, -1.09 z-score and -0.674 z-score, respectively.

As for AAAGGAGTCCC, the binding signal with RELARELA (p65 homodimer) was 0.141 z-score; with p50p50 homodimer, 0.939 z-score; with p52p52 homodimer, 0.569 z-score; in [1], 0.732 z-score; in experiment [2] it was 0.431 z-score; with RELB subunit;p50 subunit, 0.907 z-score. Moreover, the binding signal in the experiment with RELB subunit;p52 subunit came to 0.607 z-score; in experiment [3], 0.81 z-score; in [4], 0.405 z-score.

Regarding CAGTAAATCCT, the binding signal is -0.441 z-score in the experiment with RELARELA (p65 homodimer); -1.23 z-score in the experiment with p50p50 homodimer; -0.605 z-score in the experiment with p52p52 homodimer; -0.903 z-score in experiment [1]; -0.822 z-score in [2]; -0.822 z-score with RELB subunit;p50 subunit. In addition, the binding signal with RELB subunit;p52 subunit was -0.598 z-score; in [3] it was -1.01 z-score; in [4] it was -0.81 z-score.

With GGATACTTCCT, the binding signal was 0.213 z-score with RELARELA (p65 homodimer); -1.36 z-score with p50p50 homodimer; -0.625 z-score with p52p52 homodimer; -0.647 z-score in experiment [1]; -0.831 z-score in experiment [2]; -1.14 z-score with RELB subunit;p50 subunit. The values for the binding signal (in the experiment with RELB subunit;p52 subunit; in experiment [3]; in experiment [4]) were -0.942 z-score, -1.04 z-score and -0.591 z-score, respectively.

Turning to GAGAAAGTCCC, the binding signal was 1.97 z-score with RELARELA (p65 homodimer); 1.14 z-score with p50p50 homodimer; 1.91 z-score with p52p52 homodimer; 1.51 z-score in [1]; 1.47 z-score in experiment [2]; 1.81 z-score with RELB subunit;p50 subunit. Moreover, the binding signal with RELB subunit;p52 subunit came to 1.7 z-score; in [3], 1.39 z-score; in experiment [4], 1.69 z-score.

Turning to AGGTTTGTCCC, the binding signal was 1.29 z-score with RELARELA (p65 homodimer); 0.56 z-score with p50p50 homodimer; 0.82 z-score with p52p52 homodimer; 0.878 z-score in [1]; 0.918 z-score in experiment [2]; 0.602 z-score with RELB subunit;p50 subunit. The values for the binding signal (with RELB subunit;p52 subunit; in experiment [3]; in [4]) were 0.621 z-score, 0.937 z-score and 0.735 z-score, respectively.

Turning to AGAAGCTCCCT, the binding signal in the experiment with RELARELA (p65 homodimer) was -0.425 z-score; in the experiment with p50p50 homodimer, 0.158 z-score; with p52p52 homodimer, -0.322 z-score; in experiment [1], -0.103 z-score; in experiment [2], -0.284 z-score; with RELB subunit;p50 subunit, -0.0298 z-score. The binding signal is -0.239 z-score with RELB subunit;p52 subunit, -0.54 z-score in experiment [3] and -0.52 z-score in experiment [4].

For AGAATGTTCCT, the binding signal in the experiment with RELARELA (p65 homodimer) was 0.037 z-score; with p50p50 homodimer, -1.47 z-score; in the experiment with p52p52 homodimer, -0.491 z-score; in experiment [1], -0.64 z-score; in experiment [2] it was -0.735 z-score; with RELB subunit;p50 subunit, -0.963 z-score. Moreover, the binding signal in the experiment with RELB subunit;p52 subunit is -0.948 z-score; in experiment [3], -1.17 z-score; in experiment [4], -0.63 z-score.

Turning to AGAGTCATCCT, the binding signal is -0.641 z-score in the experiment with RELARELA (p65 homodimer); -2.61 z-score with p50p50 homodimer; -0.647 z-score with p52p52 homodimer; -1.23 z-score in [1]; -0.868 z-score in experiment [2]; -1.06 z-score with RELB subunit;p50 subunit. For the same sequence, the figures for the binding signal (with RELB subunit;p52 subunit; in experiment [3]; in [4]) were -0.873 z-score, -1.63 z-score and -1.09 z-score, respectively.

CAAGGATTCCC: the binding signal was 1.01 z-score with RELARELA (p65 homodimer); 0.585 z-score in the experiment with p50p50 homodimer; 0.314 z-score in the experiment with p52p52 homodimer; 0.704 z-score in experiment [1]; 0.382 z-score in experiment [2]; 0.457 z-score in the experiment with RELB subunit;p50 subunit. Also, the binding signal amounted to 0.419 z-score with RELB subunit;p52 subunit, 0.93 z-score in experiment [3] and 0.576 z-score in [4].

With CAATTTATCCT, the binding signal with RELARELA (p65 homodimer) was -0.0381 z-score; with p50p50 homodimer it was -0.676 z-score; with p52p52 homodimer, -0.566 z-score; in [1] it was -0.744 z-score; in experiment [2], -0.71 z-score; with RELB subunit;p50 subunit, -0.801 z-score. Also, the binding signal in the experiment with RELB subunit;p52 subunit is -0.64 z-score; in experiment [3], -1.1 z-score; in experiment [4], -0.673 z-score.
